D2 PAM-1 = positive allosteric modulators of human D2 dopamine receptor; AID 485347; 0.34% of 340,000 active; HEK293 T-REx D2, calcium flux, EC20 dopamine potentiation; potentiation, % at 10 µM;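 active means potentiation over 3 SD above the plate norm, cut at about 30% in these data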; further: 0% is about no effect
Target sequence (P14416 whole entry, looked up): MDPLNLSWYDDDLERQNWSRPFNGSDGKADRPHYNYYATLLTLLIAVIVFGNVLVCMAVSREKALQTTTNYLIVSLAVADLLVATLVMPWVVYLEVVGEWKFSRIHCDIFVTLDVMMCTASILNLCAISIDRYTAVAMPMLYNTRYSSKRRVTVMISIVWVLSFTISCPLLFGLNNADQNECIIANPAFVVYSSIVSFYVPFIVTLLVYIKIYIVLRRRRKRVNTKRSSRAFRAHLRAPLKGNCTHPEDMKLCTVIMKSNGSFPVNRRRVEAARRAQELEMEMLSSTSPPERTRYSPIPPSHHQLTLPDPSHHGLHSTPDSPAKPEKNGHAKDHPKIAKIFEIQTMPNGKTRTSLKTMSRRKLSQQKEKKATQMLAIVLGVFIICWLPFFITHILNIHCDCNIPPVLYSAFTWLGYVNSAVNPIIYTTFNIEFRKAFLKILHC
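Tetracycline-induced HEK293 T-REx cells force-coupled to calcium signalling expressed D2; compounds were pin-added after a 10 s baseline, read kinetically 180 s, then an EC20 dopamine challenge followed with a further 180 s calcium read.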
D2 PAM-2 = potentiates the human D2 dopamine receptor allosterically; P14416; 0.23% of 360,000 active; AID 624464; potentiation, % (no concentration beside the values); DiscoveRx D2 beta-arrestin cells, luminescence, 90 min; 100% = 57 uM dopamine signal; in the data active means potentiation above about 50%
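PathHunter beta-arrestin assay in DiscoveRx D2 cells. Compounds were added with an EC20 of dopamine (50 nM final) for 90 min at 37 deg C. Luminescence was read 1 h after detection reagent, with 57 uM dopamine as the EC100 control.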
D2 antag = antagonizes the human D2 dopamine receptor; P14416; HEK293 TREx D2 cells, calcium flux, dopamine EC80; inhibition, % at 10 µM; 2% of 340,000 active; AID 485344; in the data active means inhibition above about 30%; inactive means below that, where a call was filed; further: 0% is about no effect
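Tetracycline-induced HEK293 T-REx cells expressing D2 force-coupled to calcium signalling were dye-loaded, exposed to compound for 180 s, then challenged with an EC80 of dopamine; calcium flux was followed kinetically for a further 180 s.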
D2 ag-1 = agonists of human D2 dopamine receptor; HEK293 T-REx D2 cells, calcium flux agonist mode; activation, % at 2 µM; 0.53% of 340,000 active; AID 485358;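 active means activation over 3 SD above normal in the single-dose calcium agonist read, cut at about 30% in these data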; further: 0% is about no effect
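Agonism is scored from calcium flux in a force-coupled, inducible HEK293 cell line expressing D2, read kinetically for 180 s after compound addition against dopamine controls.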
D2 ag-2 = activates the human D2 dopamine receptor | DiscoveRx PathHunter D2 beta-arrestin, luminescence, 90 min; 100% = 57 uM dopamine signal | activation, % (test concentration not listed) | 0.084% of 360,000 active | AID 624465; in the data active means activation above about 40%
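Agonist mode: compounds alone added to overnight-plated D2 PathHunter cells for 90 min at 37 C, with 57 uM final dopamine (EC100) defining full response. Beta-arrestin recruitment detected by chemiluminescent reagent, read after 1 h at ambient temperature.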
Numbers without * were called inactive; nt = not tested or not shown. A selection: hits, their analogues and other compounds. The true share with any hit is near 2.4%.

SMILES	D2 PAM-1	D2 PAM-2	D2 antag	D2 ag-1	D2 ag-2
CC(=O)Nc1ccc(NC(=O)CSc2ccc3nnc(CCNC(=O)c4ccccc4)n3n2)cc1	-3.9	-6.3	-3.2	0.9	-2.0
CCOc1ccc(CNC(=O)Cn2nc(C)c3nn(-c4ccc(Cl)cc4)c(C)c3c2=O)cc1	-2.1	nt	nt	1.5	nt
CCN(CC)c1nn2c(=O)c(C(=O)NCCc3ccccc3C)cnc2s1	9.7	nt	nt	0.1	nt
O=C(COc1ccc2c(c1)OCO2)Nc1ccc2c(c1)oc1ccccc12	-5.5	8.9	37.0*	0.0	1.6
Cn1c(=O)c2sccc2n2c(CCCC(=O)Nc3ccc(F)c(F)c3)nnc12	22.4	nt	nt	-0.5	nt
Cc1ncc([N+](=O)[O-])n1Cc1ccccc1F	-8.1	-1.3	31.5*	-2.2	-1.0
N#Cc1c(-c2ccco2)cc(-c2ccccn2)nc1N	35.8*	-6.9	-9.6	0.4	0.1
CCCN(CC(=O)Nc1ccc(Cl)cc1Cl)C(=O)CC(NC(C)=O)c1ccccc1 (stereo not given)	0.3	-47.8	-9.8	0.4	-4.0
CCOC(=O)N1CCN(CCC(=O)Nc2ccccc2OC)CC1	-5.9	-12.1	50.0*	2.3	-1.0
CCN(CC(=O)Nc1cc(Cl)ccc1C)C(=O)CSCc1c(C)noc1C	-16.4	-10.1	32.7*	0.2	-0.4
COCCN(C(=O)C1=COCCO1)c1c(N)n(Cc2ccccc2)c(=O)[nH]c1=O	0.8	-7.7	6.1	-0.9	-0.4
COC(=O)c1[nH]c2ccc(Cl)cc2c1NC(=O)Oc1ccccc1	5.4	68.1*	-14.2	0.2	8.1
Cn1c(=O)c2sccc2n2c(CCCC(=O)Nc3ccc(F)cc3F)nnc12	32.4*	-10.6	3.8	0.8	-2.5
CCOC(=O)/C=C/C(=O)OCc1csc(CC(=O)Nc2ccccc2C)n1	-1.6	8.1	-2.1	0.9	-6.6
Cc1ccc(C)c2[nH]c(=O)c(CN(Cc3cccs3)C(=S)NCc3ccco3)cc12	5.9	-8.1	52.6*	1.5	-0.3
CCOc1ccc(N2CC(O)(c3ccc(F)cc3)[N+]3=C2CCCC3)cc1 (stereo not given)	-25.9	-13.5	30.4*	1.9	-1.7
Cn1c(=O)[nH]c(=O)c2c1nc(N1CCOCC1)n2CCN1CCOCC1	3.5	-3.3	-5.7	0.9	-3.8
CN1CCN(CC/C=C2/c3ccccc3Sc3ccc(S(=O)(=O)N(C)C)cc32)CC1	-23.4	-35.1	80.0*	0.7	-3.3
CCCN1C2CCCC1CC(NC(=S)Nc1cccc(C)c1C)C2 (stereo not given)	-10.2	-13.2	-16.0	-0.1	-3.3
COc1ccc2c(C(=O)c3ccc(C)cc3)n(Cc3ccc(C(N)=O)cc3)[n+]([O-])c2c1	21.3	-9.5	60.4*	-1.6	1.0
COc1ccc(C)c(NC(=O)NCCc2cnc[nH]2)c1	-10.4	-27.4	37.7*	-0.1	0.3
Cc1cc(C)c(C#N)c(N2CCN(S(=O)(=O)Cc3ccccc3)CC2)n1	11.7	-6.1	-12.7	-1.8	-5.8
O=C(N[C@H](CO)[C@H](O)c1ccc([N+](=O)[O-])cc1)C(Cl)Cl	nt	-9.0	nt	nt	-4.9
Cc1sc2ncnc(SCC(=O)NC3CCCC3)c2c1C	nt	-0.8	31.8*	-3.3	-2.5
CC(C)OC(=O)c1c(NC(=O)CCn2nnc3ccccc32)sc2c1CCCC2	nt	3.5	36.7*	3.8	-0.2
SMILES	D2 PAM-1	D2 PAM-2	D2 antag	D2 ag-1	D2 ag-2
CCOc1ccccc1NC(=O)Nc1ccc2c(c1)OCO2	-10.1	-26.2	-3.9	0.1	-5.0
COc1cccc(C(=O)C2CCCN(C/C=C/c3ccccc3OC)C2)c1 (stereo not given)	-21.9	-2.3	-0.3	-0.7	1.4
CC(Sc1nc(O)c(-c2ccccc2)c(=O)[nH]1)C(=O)Nc1ccc(Cl)cc1 (stereo not given)	3.5	-8.7	-31.6	-2.3	2.8
COc1nc(C)ccc1-c1noc(-c2ccncc2)n1	37.9*	-7.6	-19.9	0.2	-1.4
Cc1c(NS(=O)(=O)c2ccc(NC(=O)CCC(=O)O)cc2)c(=O)n(-c2ccccc2)n1C	-4.2	-7.3	30.1*	1.2	8.0
COc1ccccc1/C=C\C(=O)NCC(=O)N/N=C/c1ccc(O)cc1O	-21.4	-11.4	77.4*	-1.6	-2.2
Cn1nc(C(=O)OCC(=O)N2CCc3ccccc32)c2ccccc2c1=O	31.5*	-21.1	7.7	-0.6	-1.1
CNc1nc(OC)nc(N(C#N)CN2C(=O)c3ccccc3S2(=O)=O)n1	2.8	-6.7	-2.6	2.1	-0.3
COc1cc(Cl)c(C)cc1NC(=O)c1ccccc1NC(=O)CN1CCN(c2ccccn2)CC1	nt	7.2	nt	nt	0.2

High-throughput results (PubChem BioAssay)
